Compound activity deposited in PubChem BioAssay by Johns Hopkins Ion Channel Center.
KCNQ2 block: inhibitors of rat KCNQ2 potassium channel. O88943. CHO-K1 KCNQ2, FluxOR thallium flux, 20 min; stronger effect = lower value. B-score at 10 µM. 310,000 tested, 1.1% active;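 active = fluorescence ratio B-score at most minus 3 library SDs, with starting brightness B-score within 2 library SDs, cut at about -5.5 in these data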
KCNQ2 pot: enhances the rat KCNQ2 potassium channel; 310,000 tested, 0.54% active; CHO-K1 KCNQ2, FluxOR thallium flux fluorescence; stronger effect = higher value; B-score at 10 µM; AID 2239; O88943;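 active = fluorescence ratio B-score at least 3 SD of library B-scores, with initial fluorescence B-score within 3 of them, cut at about 5.3 in these data; same plate scores as AID 2156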;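 also: B-score of peak minus minimum over baseline fluorescence ratio after K+ and Tl+ stimulus; positive B-score means potentiation of KCNQ2 with more thallium influx and brighter signal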
Kir21 confirm: confirmation of mouse Kir2.1 potassium channel inhibitors. 2,300 tested, 41% active. Kir2.1-expressing cells, FluxOR thallium flux fluorescence; stronger effect = lower value. AID 2032. Tl flux remaining, % of negative control (stronger effect = lower value), % at 10 µM. shares compounds with KCNQ2 pot;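 active = Primary-screen hit whose thallium flux fell at least 3 control SD below untreated wells in both duplicates, with normal baseline fluorescence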;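 also: 0% = blank wells without stimulus and 100% = stimulated no-compound controls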
HEK293 Tl flux: parental HEK293 activity in Kir2.1 inhibitor counter-screen | parental HEK293 cells, FluxOR thallium flux fluorescence; 0% = unstimulated blank wells | AID 2105 | shares compounds with KCNQ2 pot | FluxOR signal as % of negative control (100 = no effect), % at 10 µM | 2,300 tested, 19% active;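 active = dye signal at least 3 control SD above or below untreated wells in both duplicates, raw fluorescence within 3, either direction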;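 also: percent is based on the flux ratio of peak minus minimum fluorescence over baseline F0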
CHO-K1 ctr: alters thallium flux in parental CHO-K1 cells, KCNQ2 counter-screen. shares compounds with KCNQ2 pot. FluxOR thallium flux fluorescence; zero = vehicle mean+3SD, 100% = vehicle-minus-blank window. activity increase over 3SD of controls, % at 10 µM. 1,200 tested, 43% active. AID 2282;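 active = signal rise of at least 3 SD above the untreated control mean, in both duplicate wells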;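 also: counter screen of KCNQ2 potentiator hits so any rise reflects channel-independent effects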
KCNQ1 sel pot: tests whether KCNQ2 potentiators also act on human KCNQ1. shares compounds with KCNQ2 pot. 1,200 tested, 28% active. activation over 3SD threshold, % at 10 µM. CHO KCNQ1 stable, FluxOR thallium flux fluorescence; beyond 3SD, as % of vehicle-control signal. AID 2283;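 active = fluorescence ratio rise of at least 3 SD of vehicle wells above their mean, in both replicate wells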;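 also: 0% = vehicle mean plus 3 SD and 100% = vehicle minus unstimulated blank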
KCNQ2 pot confirm: rat KCNQ2 channel potentiator confirmation; shares compounds with KCNQ2 pot; potentiation, less the hit threshold, % at 10 µM; CHO-KCNQ2 cells, FluxOR thallium flux fluorescence; 1,200 tested, 68% active;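 active = fluorescence ratio rising 3 SD or more over the vehicle control mean in both replicates, plus primary screen hit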;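 also: peak minus minimum thallium fluorescence divided by baseline after K/Tl stimulus; 0% = vehicle mean plus 3 SD and 100% = vehicle minus unstimulated blank difference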
Kir2-1 sel: mouse Kir2.1 off-target activity of KCNQ2 potentiators; HEK293 Kir2.1, FluxOR thallium flux fluorescence; shares compounds with KCNQ2 pot; AID 2345; activity over 3SD threshold, % at 10 µM; 1,200 tested, 2% active;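 active = fluorescence ratio rise of at least 3 SD above the vehicle-control mean, seen in both replicates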;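 also: 0% = vehicle mean plus 3 SD and 100% = vehicle minus no-stimulus blank window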
KCNQ2 W236L pot: rat KCNQ2 W236L mutant potentiation by KCNQ2 potentiators; CHO KCNQ2-W236L, automated patch clamp current; 940 tested, 10% active; shares compounds with KCNQ2 pot; current increase over 3SD of negative controls (%), stronger effect = higher value, % at 25 µM;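 active = current increase at least 3 SD of the untreated controls above them in both duplicate recordings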
Target sequence (O88943 whole entry W236L, looked up): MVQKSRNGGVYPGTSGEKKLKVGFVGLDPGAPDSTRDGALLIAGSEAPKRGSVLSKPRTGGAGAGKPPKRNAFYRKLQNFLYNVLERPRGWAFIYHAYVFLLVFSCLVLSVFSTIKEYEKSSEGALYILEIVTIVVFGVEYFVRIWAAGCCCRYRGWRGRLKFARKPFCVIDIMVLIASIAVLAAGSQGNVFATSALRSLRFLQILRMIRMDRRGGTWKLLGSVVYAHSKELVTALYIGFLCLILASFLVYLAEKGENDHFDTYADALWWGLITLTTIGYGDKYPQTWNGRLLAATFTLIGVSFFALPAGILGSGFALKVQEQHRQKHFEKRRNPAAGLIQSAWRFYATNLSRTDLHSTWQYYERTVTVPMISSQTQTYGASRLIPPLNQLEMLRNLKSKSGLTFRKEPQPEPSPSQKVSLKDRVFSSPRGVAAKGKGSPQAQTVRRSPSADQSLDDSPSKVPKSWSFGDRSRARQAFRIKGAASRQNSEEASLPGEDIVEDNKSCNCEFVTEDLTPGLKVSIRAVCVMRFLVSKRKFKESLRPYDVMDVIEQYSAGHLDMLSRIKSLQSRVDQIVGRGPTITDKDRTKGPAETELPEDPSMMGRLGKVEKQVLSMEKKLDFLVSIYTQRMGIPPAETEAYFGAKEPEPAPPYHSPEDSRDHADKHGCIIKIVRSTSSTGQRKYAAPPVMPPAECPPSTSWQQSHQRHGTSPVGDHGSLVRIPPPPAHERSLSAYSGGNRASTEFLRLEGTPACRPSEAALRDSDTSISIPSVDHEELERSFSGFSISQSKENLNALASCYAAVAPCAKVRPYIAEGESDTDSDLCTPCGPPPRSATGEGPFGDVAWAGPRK
Starred values were filed as active, the others as inactive; i = inactive; · = not tested or not shown. Compounds with a hit are over-represented: about 1.6% of the library has one in this group of screens.

SMILES	KCNQ2 block	KCNQ2 pot	Kir21 confirm	HEK293 Tl flux	others
COc1ccc(CNC(=O)c2csc(Cc3ccc(OC)cc3)n2)cc1	i	·	52.0%*	i
O=C(CCCOc1ccccc1)NC(=S)Nc1ccccc1	i	0.33	·	·
Cc1ccc(Oc2ccc(NC(=O)c3ccco3)cc2)cc1	i	13.9*	i	73.0%*	CHO-K1 ctr=-6.8;KCNQ1 sel pot=-29.7;KCNQ2 pot confirm=32.7*;Kir2-1 sel=-42.6;KCNQ2 W236L pot=18.8%*
O=C(Cc1ccccc1)Nc1nccs1	i	0.41	·	·
C=CCOC(=O)C1=C(C)NC(SC)=C(C#N)C1c1ccc(OCC)cc1 (centres undefined)	i	·	·	·
Cc1cccc(OCC(O)Cn2c(=N)n(Cc3ccccc3)c3ccccc32)c1 (centres undefined)	i	·	32.0%*	i
CC1(C)CC2CC(C)(CN2C(=O)COC(=O)CNC(=O)c2ccc(Cl)c(Cl)c2)C1 (centres undefined)	i	·	·	·
CCCCNC(=S)NC(=O)c1ccc([N+](=O)[O-])cc1	i	8.79*	i	188.0%*	CHO-K1 ctr=2.5*;KCNQ1 sel pot=14.1*;KCNQ2 pot confirm=10.3*;Kir2-1 sel=-12.9;KCNQ2 W236L pot=i
CC(NC(=O)Nc1ccc(Cl)cc1)c1ccc2c(c1)OCO2 (centres undefined)	i	·	·	·
CCC(C)(C)C1CCc2c(sc(NC(=O)c3ccccc3C(=O)O)c2C#N)C1 (centres undefined)	i	8.34*	i	151.0%*	CHO-K1 ctr=-0.5;KCNQ1 sel pot=-21.4;KCNQ2 pot confirm=15.6*;Kir2-1 sel=-19.4;KCNQ2 W236L pot=i
O=C(CSc1ccccc1)N/N=C/c1ccccc1O	i	5.95*	i	i	CHO-K1 ctr=-11.1;KCNQ1 sel pot=-13.9;KCNQ2 pot confirm=24.7*;Kir2-1 sel=-29.8;KCNQ2 W236L pot=i
O=[N+]([O-])c1cc(Cl)c(O)c2ncccc12	i	5.69*	i	i	CHO-K1 ctr=-18.4;KCNQ1 sel pot=65.7*;KCNQ2 pot confirm=-12.2;Kir2-1 sel=-21.3;KCNQ2 W236L pot=i
COc1ccc(CCNC(=O)c2cc3c(cc2Cl)N2CCCCCC2=NS3(=O)=O)cc1	i	0.82	·	·
CCOc1ccc(Nc2cc(C)nc3ccc(C)cc23)cc1	i	·	·	·
CC(C)CC(=O)N1CCN(Cc2ccccc2[N+](=O)[O-])CC1	i	·	·	·
NC(=Nc1ccccc1)Nc1ccccc1	i	5.84*	i	i	CHO-K1 ctr=8.7*;KCNQ1 sel pot=-5.8;KCNQ2 pot confirm=19.6*;Kir2-1 sel=-23.1;KCNQ2 W236L pot=i
NS(=O)(=O)c1cccc(NS(=O)(=O)c2ccc(/C=C/C(=O)O)cc2)c1	i	·	·	·
COc1ccc(CNc2cccc3[nH]c(C(F)(F)F)nc23)cc1OC	i	·	·	·
COCCn1c(SCCOc2ccccc2)nc2ccccc2c1=O	i	·	·	·
CCNCc1cc(Cl)c(OCc2ccccc2)c(OCC)c1	i	·	42.5%*	i
CN1CCN(C2Cc3cc(F)ccc3Sc3ccc(Cl)cc32)CC1 (centres undefined)	i	·	·	·
CCOc1ccc(NC(=O)c2ccc(NC(=O)CSc3nc4ccccc4c(=O)[nH]3)cc2)cc1	i	0.02	·	·
CC(C)(C)c1ccc(OCCCCCCN2CCNCC2)cc1	i	·	·	·
CN(C(=O)CS(=O)(=O)c1cccc(Cl)c1)c1ccccc1	i	·	·	·
CC(C)c1ccc(C(C)NCCS(=O)(=O)c2ccc(Br)cc2)cc1 (centres undefined)	i	·	·	·
SMILES	KCNQ2 block	KCNQ2 pot	Kir21 confirm	HEK293 Tl flux	others
O=C(NCCCCc1ccccc1)Nc1ccc(F)cc1	i	2.15	·	·
COc1cscc1C(=O)O	i	·	·	·
CC(C)(C)NC(=O)C(c1ccncc1)N(C(=O)c1csnn1)c1cccc2ccccc12 (centres undefined)	i	·	·	·
COc1cc(/C=C2\C(=O)ON=C2c2ccccc2)cc(Cl)c1O	i	2.85	·	·
Cc1c(C)n(Cc2ccccc2)c2ccc(C(=O)OCCCN(C)C)cc12	i	·	24.5%*	i
O=C(/C=C/c1ccccc1)CC(O)(c1ccccc1)C(F)(F)F (centres undefined)	i	·	61.5%*	i
Nc1ccccc1-n1c(=O)n(Cc2ccccc2F)c(=O)c2[nH]cnc21	i	0.86	·	·
CC1(C)C(=O)OC(C(=O)c2ccccc2)C(C)(C)C1=O (centres undefined)	i	·	·	·
CC(=O)Oc1ccc([C@@H]2COc3c(ccc4c3C=CC(C)(C)O4)C2)c(OC(C)=O)c1	i	·	·	·
Cc1ccc(C2=NCCn3c2c2ccccc2[n+]3[O-])cc1	i	0.56	·	·
O=c1c(Cl)c(Cl)cnn1Cc1nnc(-c2ccccc2Br)o1	i	5.48*	i	i	CHO-K1 ctr=40.8*;KCNQ1 sel pot=-12.4;KCNQ2 pot confirm=12.5*;Kir2-1 sel=-33.5;KCNQ2 W236L pot=i
O=C(Nc1n[nH]c(=S)s1)c1ccc2ccccc2c1	i	6.45*	i	222.5%*	CHO-K1 ctr=-5.4;KCNQ1 sel pot=16.4*;KCNQ2 pot confirm=8.2*;Kir2-1 sel=-12.4;KCNQ2 W236L pot=17.7%*
N=c1c2c(-c3ccccc3)c(-c3ccccc3)n(Cc3ccco3)c2ncn1Cc1ccccc1	-5.91*	-5.91	65.0%*	i
CN(C)c1ccnc(NCc2ccccc2)c1C#N	i	0.98	·	·
Cn1cccc1/C=N/NC(=O)c1sc2ccccc2c1Cl	i	·	·	·
Cc1c(C)n(Cc2ccccc2)c2ccc(C(=O)NCCN3CCOCC3)cc12	i	0.84	·	·
C=CCOc1ccc(/C=C2\SC(=S)N(NS(=O)(=O)c3ccc(C)cc3)C2=O)cc1	i	7.7*	i	158.5%*	CHO-K1 ctr=16.8*;KCNQ1 sel pot=-21.4;KCNQ2 pot confirm=17.1*;Kir2-1 sel=-36.2;KCNQ2 W236L pot=i
O=C(COC(=O)CCc1ccccc1)NC(c1ccccc1)c1ccccc1	i	·	·	·
O=C(N=C1SC2CS(=O)(=O)CC2N1c1ccc(OC(F)(F)F)cc1)C1CC1 (centres undefined)	i	·	·	·
CCC1CCCCN1CCCNC(=O)c1ccc(CS(=O)(=O)c2ccccc2C)o1 (centres undefined)	i	·	·	·
CCOC(=O)C1=C(N)OC2=C(C(=O)CC(C)(C)C2)C1c1ccoc1 (centres undefined)	i	0.89	·	·
Cc1ccc(Nc2cc(C)nc3ccc(C)cc23)cc1	i	0.17	48.5%*	i
CCN(CC)S(=O)(=O)c1cc(OC)ccc1N=Nc1ccc(O)c2ncccc12	i	1.98	·	·
Cc1cc(Oc2ccccc2)nc(SCC(=O)Nc2ccc(Cl)c(Cl)c2)n1	i	5.48*	i	i	CHO-K1 ctr=-26.3;KCNQ1 sel pot=-9.7;KCNQ2 pot confirm=6.8*;Kir2-1 sel=-35.3;KCNQ2 W236L pot=i
COc1ccc(NC(=O)c2cccc(N3C(=O)C4CC=C(C)CC4C3=O)c2)c(OC)c1 (centres undefined)	i	·	·	·
